We go through ten compounds from PubChem BioAssay AID1259318 (Sanford-Burnham Center for Chemical Genomics, 2017).

Among all 370,000 compounds or so, about 3,000 (0.81%) were called active. The sample holds actives, similar compounds and a random draw of the others, so the mix is not that of the screen. A number with no mark means an inactive call.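 The calls were made as follows: active = activity above about 14% (limit read from the data; passing the limit was not always enough); inactive = the rest.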

Nuclear receptor subfamily 1 group D member 1 (Homo sapiens), sequence (P20393 whole entry, looked up): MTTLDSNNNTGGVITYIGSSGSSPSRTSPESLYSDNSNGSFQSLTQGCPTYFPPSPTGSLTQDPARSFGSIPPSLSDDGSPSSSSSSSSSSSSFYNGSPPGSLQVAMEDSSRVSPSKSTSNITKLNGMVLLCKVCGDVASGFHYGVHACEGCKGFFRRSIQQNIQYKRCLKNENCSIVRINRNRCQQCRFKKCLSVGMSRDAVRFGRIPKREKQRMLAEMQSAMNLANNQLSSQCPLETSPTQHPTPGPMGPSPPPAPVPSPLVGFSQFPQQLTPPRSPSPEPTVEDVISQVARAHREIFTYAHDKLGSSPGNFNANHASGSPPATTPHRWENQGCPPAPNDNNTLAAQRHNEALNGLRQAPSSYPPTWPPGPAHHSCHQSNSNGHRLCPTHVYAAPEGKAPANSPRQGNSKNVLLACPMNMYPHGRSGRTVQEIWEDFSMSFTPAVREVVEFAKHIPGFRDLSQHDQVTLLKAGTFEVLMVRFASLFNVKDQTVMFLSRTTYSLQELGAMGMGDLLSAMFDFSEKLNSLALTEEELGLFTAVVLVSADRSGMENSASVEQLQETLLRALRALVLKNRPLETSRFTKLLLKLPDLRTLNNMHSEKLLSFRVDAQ

This assay has as its target Nuclear receptor subfamily 1 group D member 1 (Homo sapiens) (UniProt P20393). Description: modulators of Rev-erb alpha DNA binding, primary screen, biochemical, FITC-DNA, fluorescence polarization, uHTS (AID 1259318).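 Also: 0% = DMSO wells with 35 nM protein and 100% = DMSO wells with 750 nM protein.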 Particulars: Rev-erbα–FITC-DNA binding, 90 min, at 10 µM, hits give high values. On the technique in general: In fluorescence polarisation assays a small probe gives low polarisation when free and higher when bound to something large.
With `CCN(CC)C(=O)[C@@H]1C=C2c3cccc4[nH]c(Br)c(c34)C[C@H]2N(C)C1`, the activity is -1.01%.
As to `CCOCCc1c(O)[nH]c(=S)[nH]c1=O`, the activity is -0.86%.
Take `COC(=O)CN(CCCl)P1(=O)OCCCN1CCCl` (stereo not given): the activity was 15.9% (active).
With `COc1ccccc1N=Nc1c(O)[nH]c(=S)[nH]c1=O`, the activity was 28.1% (active).
With `CCOC(=O)C1=C(C)OC(N)=C(C(=O)OC)C12C(=O)Nc1ccc(Br)cc12` (stereo not given), the activity was 4.04%.
For `CCC(C)C(=O)O[C@H]1[C@H](O)C2C(CN3CC(C)CCC3[C@@]2(C)O)C2C[C@]34O[C@]5(O)C(OC(=O)C(C)(O)CC)CC[C@@]3(C)C5[C@H](OC(C)=O)[C@@H](OC(C)=O)C4[C@@]21O` (stereo not given in full), the activity is -4.52%.
Turning to `C=CCNCCCCCCCCCC` (tested in a mixture with another compound), the activity is -9.67%.
As to `c1ccc2sc(SNC3CCCCC3)nc2c1`, the activity is 6.27%.
The result for `O=C1N=c2ccccc2=C/C1=C\c1c(O)[nH]c(=S)[nH]c1=O` reads -4.55%; that for `CC(=O)O[C@H]1CC[C@@]2(C)C(=CCC3C2CC[C@]2(C)C(=O)CCC32)C1` (stereo not given in full), 2.71%.
